PubChem BioAssay (NCATS)

Assay: qHTS drug screen for cell cycle checkpoint inhibitors in PARPi-resistant BRCA-mutant ovarian cancer cell lines. (AID 1963452)
Settings: PEO1/OlaR viability, CellTiter-Glo luminescence, 96 h; measured here: PEO1 parental Z-AUC; stronger effect = lower value
In short: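 PEO1, PEO4 and PEO1/OlaR ovarian cancer cells, 600 per well, exposed 96 h at 37C to a dilution series. Viability read by CellTiter-Glo luminescence, normalized to DMSO and empty wells; activity summarized as Z-AUC.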

Row | Structure (SMILES) | Z-AUC
1 | C[C@@H](NCCCc1cccc(C(F)(F)F)c1)c1cccc2ccccc12 | 0.263
2 | COc1cc(NCc2ccc3nc(N)nc(N)c3c2C)cc(OC)c1OC | 0.153
3 | NC(N)=NC(N)=NCCc1ccccc1 | 0.288
4 | N[C@@H](Cc1ccc(O)c(O)c1)C(=O)O | 0.128
5 | CNNCc1ccc(C(=O)NC(C)C)cc1 | 0.747
6 | OC(Cn1cncn1)(Cn1cncn1)c1ccc(F)cc1F | 0.99
7 | CCOC(=O)c1ccc(C#Cc2ccc3c(c2)C(C)(C)CCS3)nc1 | 1.62
8 | O=c1cc(O)c(Cl)c[nH]1 | 1.19
9 | C1CCC(C(CC2CCCCN2)C2CCCCC2)CC1 (stereo not given) | -0.095
10 | CCn1cc(C(=O)O)c(=O)c2cc(F)c(N3CCN(C)CC3)cc21 | 0.931
11 | CC(C)NCC(O)c1ccc(NS(C)(=O)=O)cc1 (stereo not given) | 1.13
12 | Cc1cccc(N(C)C(=S)Oc2ccc3ccccc3c2)c1 | 0.339
13 | CC(=O)Oc1ccccc1C(=O)Nc1ncc([N+](=O)[O-])s1 | 0.864
14 | CC[C@H](C)C(=O)O[C@H]1C[C@@H](C)C=C2C=C[C@H](C)[C@H](CC[C@@H]3C[C@@H](O)CC(=O)O3)[C@H]21 | 1.47
15 | CC(C)OC(=O)C(C(=O)OC(C)C)=C1SC=CS1 | 0.837
16 | O=S(=O)(O)CCS | 1.56
17 | Cc1nnc(NS(=O)(=O)c2ccc(N)cc2)s1 | 0.997
18 | CNC1CCCN(c2c(F)cc3c(=O)c(C(=O)O)cn(C4CC4)c3c2OC)C1 (stereo not given) | 1.15

Row | Structure (SMILES) | Z-AUC
19 | S=P(N1CC1)(N1CC1)N1CC1 | 1.48
20 | COc1cc2c(Nc3ccc(Br)cc3F)ncnc2cc1OCC1CCN(C)CC1 | 0.081
21 | O=c1oc2c(O)c(O)cc3c(=O)oc4c(O)c(O)cc1c4c23 | 0.754
22 | N=C(N)c1ccc(OCCCCCOc2ccc(C(=N)N)cc2)cc1 | -0.0701
23 | O=C(O)c1cn(C2CC2)c2cc(N3CCNCC3)c(F)cc2c1=O | 0.154
24 | CCCc1nc(C)c2c(=O)[nH]c(-c3cc(S(=O)(=O)N4CCN(CC)CC4)ccc3OCC)nn12 | 0.477
25 | COc1cc([C@@H]2c3cc4c(cc3[C@H](O)[C@H]3COC(=O)[C@H]23)OCO4)cc(OC)c1OC | -1.81
26 | CC1=CC(=O)c2ccccc2C1=O | 0.394
27 | Nc1[nH]c(=O)ncc1F | 1.6
28 | Nc1nc(N)c2nc(CNc3ccc(C(=O)NC(CCC(=O)O)C(=O)O)cc3)cnc2n1 (stereo not given) | 0.192
29 | COC(=O)Nc1nc2ccc(C(=O)c3ccccc3)cc2[nH]1 | -1.51
30 | Nc1nc(N)nc(-c2cc(Cl)ccc2Cl)n1 | 0.667
31 | CC(C)(Sc1cc(C(C)(C)C)c(O)c(C(C)(C)C)c1)Sc1cc(C(C)(C)C)c(O)c(C(C)(C)C)c1 | 1.36
32 | COc1ccc(-c2ccc3cc(C(=O)O)ccc3c2)cc1C12CC3CC(CC(C3)C1)C2 | -0.0792
33 | NCCCC(O)(P(=O)(O)O)P(=O)(O)O | 0.814
34 | COC(=O)Nc1nc2ccc(Sc3ccccc3)cc2[nH]1 | -0.935
35 | CCc1cc(C(N)=S)ccn1 | -0.0543

Same assay, conditions: PEO1/OlaR viability, CellTiter-Glo luminescence, 96 h; measured here: PEO4 Z-AUC; stronger effect = lower value

Row | Structure (SMILES) | Z-AUC
36 | C[C@@H](NCCCc1cccc(C(F)(F)F)c1)c1cccc2ccccc12 | 0.404
37 | COc1cc(NCc2ccc3nc(N)nc(N)c3c2C)cc(OC)c1OC | -0.254
38 | NC(N)=NC(N)=NCCc1ccccc1 | 0.483
39 | N[C@@H](Cc1ccc(O)c(O)c1)C(=O)O | 0.735
40 | CNNCc1ccc(C(=O)NC(C)C)cc1 | 1.05
41 | OC(Cn1cncn1)(Cn1cncn1)c1ccc(F)cc1F | 1.12
42 | CCOC(=O)c1ccc(C#Cc2ccc3c(c2)C(C)(C)CCS3)nc1 | 1.15
43 | O=c1cc(O)c(Cl)c[nH]1 | 1.11
44 | C1CCC(C(CC2CCCCN2)C2CCCCC2)CC1 (stereo not given) | -0.0366
45 | CCn1cc(C(=O)O)c(=O)c2cc(F)c(N3CCN(C)CC3)cc21 | 1.07
46 | CC(C)NCC(O)c1ccc(NS(C)(=O)=O)cc1 (stereo not given) | 0.42
47 | Cc1cccc(N(C)C(=S)Oc2ccc3ccccc3c2)c1 | 0.795
48 | CC(=O)Oc1ccccc1C(=O)Nc1ncc([N+](=O)[O-])s1 | 0.834
49 | CC[C@H](C)C(=O)O[C@H]1C[C@@H](C)C=C2C=C[C@H](C)[C@H](CC[C@@H]3C[C@@H](O)CC(=O)O3)[C@H]21 | 1.3
50 | CC(C)OC(=O)C(C(=O)OC(C)C)=C1SC=CS1 | 1.06
51 | O=S(=O)(O)CCS | 1.53
52 | Cc1nnc(NS(=O)(=O)c2ccc(N)cc2)s1 | 1.46
53 | CNC1CCCN(c2c(F)cc3c(=O)c(C(=O)O)cn(C4CC4)c3c2OC)C1 (stereo not given) | 1.09

Row | Structure (SMILES) | Z-AUC
54 | S=P(N1CC1)(N1CC1)N1CC1 | 1.59
55 | COc1cc2c(Nc3ccc(Br)cc3F)ncnc2cc1OCC1CCN(C)CC1 | -0.0991
56 | O=c1oc2c(O)c(O)cc3c(=O)oc4c(O)c(O)cc1c4c23 | 0.513
57 | N=C(N)c1ccc(OCCCCCOc2ccc(C(=N)N)cc2)cc1 | 0.016
58 | O=C(O)c1cn(C2CC2)c2cc(N3CCNCC3)c(F)cc2c1=O | 0.682
59 | CCCc1nc(C)c2c(=O)[nH]c(-c3cc(S(=O)(=O)N4CCN(CC)CC4)ccc3OCC)nn12 | 0.621
60 | COc1cc([C@@H]2c3cc4c(cc3[C@H](O)[C@H]3COC(=O)[C@H]23)OCO4)cc(OC)c1OC | -1.94
61 | CC1=CC(=O)c2ccccc2C1=O | 0.252
62 | Nc1[nH]c(=O)ncc1F | 1.51
63 | Nc1nc(N)c2nc(CNc3ccc(C(=O)NC(CCC(=O)O)C(=O)O)cc3)cnc2n1 (stereo not given) | 1.1
64 | COC(=O)Nc1nc2ccc(C(=O)c3ccccc3)cc2[nH]1 | -1.61
65 | Nc1nc(N)nc(-c2cc(Cl)ccc2Cl)n1 | 0.862
66 | CC(C)(Sc1cc(C(C)(C)C)c(O)c(C(C)(C)C)c1)Sc1cc(C(C)(C)C)c(O)c(C(C)(C)C)c1 | 1.09
67 | COc1ccc(-c2ccc3cc(C(=O)O)ccc3c2)cc1C12CC3CC(CC(C3)C1)C2 | -0.489
68 | NCCCC(O)(P(=O)(O)O)P(=O)(O)O | 0.863
69 | COC(=O)Nc1nc2ccc(Sc3ccccc3)cc2[nH]1 | -0.94
70 | CCc1cc(C(N)=S)ccn1 | -0.17
